The results in this text go back to PubChem BioAssay (EPA / NIEHS).

Inconclusive results are not listed. Active and inactive are the calls of the source. How the source made its calls: active means hit-call score of the fitted dose curve at least 0.9, where 1 is the maximum; inconclusive means response in the unintended direction; inactive means score below 0.9.

In this assay the target is Oxysterols receptor LXR-alpha (Homo sapiens) (UniProt Q13133). Put plainly: ATG_LXRa_TRANS: Attagene TRANS-FACTORIAL HepG2 Assay for human Liver X Receptor alpha (LXRa) (AID 2282980). To be noted: HepG2 Attagene TRANS reporter, LXRa transactivation. As to the method: ATG_TRANS is a cell-based, multiplexed-readout assay that uses HepG2, a human liver cell line, with measurements taken at 24 hours after chemical dosing in a 24-well plate.ATG_LXRa_TRANS is one of 30 assay component(s) measured or calculated from the ATG_TRANS assay. It is designed to make measurements of mRNA induction, a form of inducible reporter, as detected with fluorescence intensity signals by Reverse transcription polymerase chain reaction (RT-PCR) and Capillary electrophoresis technology.Data from the assay component ATG_LXRa_TRANS was analyzed into 1 assay endpoint. This assay endpoint, ATG_LXRa_TRANS, was analyzed in the positive analysis fitting direction relative to DMSO as the negative control and baseline of activity. Using a type of inducible reporter, measures of mRNA for gain-of-signal activity can be used to understand the reporter gene at the transcription factor-level as they relate to the gene NR1H3. Furthermore, this assay endpoint can be referred to as a primary readout, because this assay has produced multiple assay endpoints where this one serves a reporter gene function. To generalize the intended target to other relatable targets, this assay endpoint is annotated to the nuclear receptor intended target family, where the subfamily is non-steroidal.
Sequence of Oxysterols receptor LXR-alpha (Homo sapiens) (Q13133 whole entry, looked up): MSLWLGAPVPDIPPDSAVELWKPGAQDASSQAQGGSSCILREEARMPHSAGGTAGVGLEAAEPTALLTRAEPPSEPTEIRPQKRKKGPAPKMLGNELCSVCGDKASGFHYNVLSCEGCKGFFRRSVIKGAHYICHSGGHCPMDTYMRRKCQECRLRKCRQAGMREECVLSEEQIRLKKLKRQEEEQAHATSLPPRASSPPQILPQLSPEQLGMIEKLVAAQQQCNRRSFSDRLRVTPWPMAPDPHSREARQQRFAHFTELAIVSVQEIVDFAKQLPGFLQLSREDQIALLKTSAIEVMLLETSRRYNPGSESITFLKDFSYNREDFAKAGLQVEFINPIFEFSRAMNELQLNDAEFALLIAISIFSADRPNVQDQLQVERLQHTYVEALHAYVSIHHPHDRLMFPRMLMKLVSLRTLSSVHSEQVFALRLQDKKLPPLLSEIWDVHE
Human liver HepG2 cells are transiently transfected with multiple reporter transcription units (MRTUs) in 6-well plates using FuGene 6 reagent (Roche; 3 ml FuGene/1 mg DNA). The MRTU constructs are regulated by a cis-regulating element (promoter). […] A major difference between the CIS and TRANS system is that in CIS activities of endogenous TFs are measured, whereas the TRANS assay evaluates changes in activities of exogenous, chimeric NR-Gal4 proteins. […] At the end of 24 hour incubation, total RNA was isolated using TriZol reagent (Invitrogen). The isolated RNA is then reverse-transcribed using oligo(dT) primer and Mo-MLV reverse transcriptase (Invitrogen) with DNAse I (Ambion) treatment for 30 min. The one-tenth of the produced cDNA was amplified by PCR using Taq DNA polymerase (Invitrogen) and two reporter sequence-specific primers. The PCR products were fluorescently labeled by primer extension with 6-arboxyfluorescein (6-FAM) 5'-labeled reporter sequence-specific primer (2 min at 95 C, 20 s at 68 C and 10 min at 72 C) and these products were digested with 5U of HpaI (New England Biolabs) for 2h at 37 C. The fragments were purified using Qiaquick PCR columns (Qiagen), analyzed on an ABI 3130xL genetic analyzer (Applied Biosystems) with peak positions identified by using a set of X-rhodamine (ROX)-labeled MapMarker1000 molecular weight standards (BioVentures). The raw capillary electrophoresis data was processed using Attagraph software (Attagene).
Regarding `NC(=O)NC(N)=O`, the call was inactive.

Consider `CC(C)(CO)CO`, for which the compound was classed as inactive.

Consider `CCCCCC#CC(=O)OC`, for which the compound was called inactive.

Take `CC(C)CCOC(=O)CC(C)C`: the call was inactive.

On to `CCc1cccc(O)c1`, for which the outcome was inactive.

For `S=c1[nH][nH]c(=S)s1`, the compound was called inactive.

As for `CN(C)CCC=C1c2ccccc2CCc2ccccc21`, the compound was called inactive.

Take `Cc1cccc(C)c1`: the compound was classed as inactive.

Regarding `CC(C)CCCC(C)(C)O`, the compound was called inactive.

For `Cc1cc(O)c(C)c(C)c1O`, the call was inactive.

Consider `CC/C(=C(\c1ccccc1)c1ccc(OCCN(C)C)cc1)c1ccccc1`, for which the call was inactive.

Consider `O=C(O)c1ccccc1O`, for which the outcome was inactive.

As to `Nc1cc([N+](=O)[O-])ccc1C(=O)O`, the result was inactive.

Consider `CC(C)N1C(=O)c2ccccc2C1=O`, for which the compound was classed as inactive.

As for `CCCCC(CC)COCCO` (stereo not given), the compound was called inactive.

For the compound `CC(=O)CCc1ccc(O)cc1`, the result was inactive.

For `COC(=O)c1ccc(C(=O)OC)cc1`, the outcome was inactive.

For `CC1COC(=O)O1` (stereo not given), the result was inactive.

Consider `c1ccc(OCCOc2ccccc2)cc1`, for which the compound was called inactive.

Consider `CCC(=O)OC(C)(C)C1CC=C(C)CC1` (stereo not given), for which the compound was classed as inactive.

With `O=Cc1ccccc1O`, the compound was classed as inactive.

For the compound `OC[C@@H](O)[C@H](O)[C@@H](O)[C@@H](O)CO`, the compound was classed as inactive.

As for `Nc1ccn([C@H]2CC[C@@H](CO)O2)c(=O)n1`, the outcome was inactive.

For `CCCCCCCCCO`, the compound was called inactive.

As to `O=C(O)c1ccc(C(=O)O)c(C(=O)O)c1`, the call was inactive.

For `C=CC(C)(CCC=C(C)C)OC(=O)CC` (stereo not given), the result was inactive.

Turning to `c1ccc2c(c1)-c1ccc3ccc4cccc5cc-2c1c3c45`, the call was inactive.

With `CCOc1ccc(NC(C)=O)cc1`, the result was inactive.

Take `CCCO`: the outcome was inactive.

For the compound `O=S1(=O)CC=CC1`, the outcome was inactive.

Take `CC(=O)c1ccc2ccccc2c1`: the result was inactive.

As to `CCCCCCC(O)CCOC(C)=O` (stereo not given), the result was inactive.

On to `O=C(c1ccc(OCCN2CCCCC2)cc1)c1c(-c2ccc(O)cc2)sc2cc(O)ccc12`, for which the outcome was inactive.

As for `CCCCCCCC(=O)N(C)C`, the compound was called inactive.

For `CC(C)C(=O)c1ccccc1`, the call was inactive.

With `C=C(C)CCCC(C)CCO` (stereo not given), the call was inactive.

Regarding `CC(CCO)CC(C)(C)C` (stereo not given), the result was inactive.

Take `[Cl][Dy]([Cl])[Cl]`: the result was inactive.

`NC(N)=NC(N)=NCCc1ccccc1`: the compound was called inactive.

For `COc1ccccc1NC(=O)CC(C)=O`, the compound was called inactive.
